“And” between values parts separate entries of the source, which are not always exact repeats. Equal entries are not always repeated. Among all 5,500 compounds or so, about 2,000 (36%) were called active. About 18% were inconclusive and are not listed. This is one part of the list. Values without a mark were called inactive. No stated cut-off is given here; in the data, active means normalized growth mostly below about 0.91 (no sharp cut-off); inconclusive means no clear call, values can overlap the other calls; inactive means mostly above about 0.92.
Experiment: chemical genetic growth profiling, strain panel (AID 1159580);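 further: tested at 20 µM; growth read once vehicle control cultures reached saturation at 30 °C; 1 = growth at the plate median or of vehicle wells; lower values mean less growth of the strain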
Details: S. cerevisiae deletion strains, growth OD

C[C@@H]1O[C@@H](OC[C@H]2OC(Oc3c(-c4ccc(O)c(O)c4)oc4cc(O)cc(O)c4c3=O)[C@H](O)[C@@H](O)[C@@H]2O)[C@H](O)[C@H](O)[C@H]1O (stereo not given in full)
normalized growth (locus YAL013W, strain DEP1, active compounds read low): 0.995 | normalized growth (locus YAL021C, strain ccr4, active compounds read low): 0.964 | normalized growth (locus YAL026C, strain drs2, active compounds read low): 0.993 | normalized growth (locus YAL030W, strain snc1, active compounds read low): 0.998 | normalized growth (locus YBL061C, strain skt5, active compounds read low): 1.01 | normalized growth (locus YBR009C, strain hhf1, active compounds read low): 0.994 | normalized growth (locus YBR021W, strain FUR4, active compounds read low): 1.03 | normalized growth (locus YBR023C, strain chs3, active compounds read low): 1 | normalized growth (locus YBR171W, strain sec66, active compounds read low): 1 | normalized growth (locus YBR229C, strain ROT2, active compounds read low): 1.01 | normalized growth (locus YBR231C, strain swc5, active compounds read low): 1 | normalized growth (locus YBR279W, strain paf1, active compounds read low): 0.996 | normalized growth (locus YCL011C, strain gbp2, active compounds read low): 0.98 | normalized growth (locus YCL016C, strain dcc1, active compounds read low): 0.982 | normalized growth (locus YCL029C, strain bik1, active compounds read low): 0.988 | normalized growth (locus YCL061C, strain MRC1, active compounds read low): 1.01 | normalized growth (locus YCL069W, strain vba3, active compounds read low): 1.01 | normalized growth (locus YCR088W, strain abp1, active compounds read low): 1.01 | normalized growth (locus YDL005C, strain med2, active compounds read low): 1 | normalized growth (locus YDL035C, strain GPR1, active compounds read low): 0.975 | normalized growth (locus YDL040C, strain nat1, active compounds read low): 1 | normalized growth (locus YDL074C, strain BRE1, active compounds read low): 0.949 | normalized growth (locus YDL101C, strain DUN1, active compounds read low): 1 | normalized growth (locus YDL185W, strain tfp1, active compounds read low): 0.941 | normalized growth (locus YDL192W, strain arf1, active compounds read low): 0.989 | normalized growth (locus YDR001C, strain nth1, active compounds read low): 0.986 | normalized growth (locus YDR069C, strain doa4, active compounds read low): 1 | normalized growth (locus YDR101C, strain arx1, active compounds read low): 0.983 | normalized growth (locus YDR137W, strain rgp1, active compounds read low): 0.974 | normalized growth (locus YDR150W, strain NUM1, active compounds read low): 0.996 | normalized growth (locus YDR159W, strain sac3, active compounds read low): 1.07 | normalized growth (locus YDR162C, strain NBP2, active compounds read low): 1.01 | normalized growth (locus YDR195W, strain ref2): 1 | normalized growth (locus YDR297W, strain sur2, active compounds read low): 1.01 | normalized growth (locus YDR318W, strain mcm21, active compounds read low): 1 | normalized growth (locus YDR334W, strain swr1, active compounds read low): 1 | normalized growth (locus YDR335W, strain msn5, active compounds read low): 0.979 | normalized growth (locus YDR388W, active compounds read low): 1 | normalized growth (locus YDR392W, strain spt3, active compounds read low): 0.979 | normalized growth (locus YDR502C, strain sam2, active compounds read low): 1.01 | normalized growth (locus YEL003W, strain gim4, active compounds read low): 1.01 | normalized growth (locus YEL037C, strain rad23, active compounds read low): 1.01 | normalized growth (locus YEL061C, strain CIN8 (second series), active compounds read low): 1 | normalized growth (locus YEL061C, strain CIN8, active compounds read low): 1.01 | normalized growth (locus YER015W, strain faa2, active compounds read low): 0.973 | normalized growth (locus YER016W, strain bim1, active compounds read low): 1 | normalized growth (locus YER110C, active compounds read low): 0.985 | normalized growth (locus YER111C, strain swi4, active compounds read low): 0.994 | normalized growth (locus YER155C, strain BEM2 (second series), active compounds read low): 1.09 | normalized growth (locus YER155C, strain BEM2, active compounds read low): 1 | normalized growth (locus YER167W, strain BCK2, active compounds read low): 1.01 | normalized growth (locus YFR010W, strain ubp6, active compounds read low): 1 | normalized growth (locus YGL078C, strain dbp3, active compounds read low): 0.971 | normalized growth (locus YGL086W, strain mad1, active compounds read low): 0.997 | normalized growth (locus YGL167C, strain pmr1, active compounds read low): 0.975 | normalized growth (locus YGL173C, strain kem1, active compounds read low): 1.02 | normalized growth (locus YGL227W, strain vid30, active compounds read low): 1 | normalized growth (locus YGL240W, strain doc1, active compounds read low): 1.04 | normalized growth (locus YGL248W, strain PDE1, active compounds read low): 1.03 | normalized growth (locus YGL253W, strain hxk2, active compounds read low): 0.991 | normalized growth (locus YGR078C, strain PAC10, active compounds read low): 1.03 | normalized growth (locus YGR135W, strain pre9, active compounds read low): 1.03 | normalized growth (locus YGR252W, strain gcn5, active compounds read low): 1.09 | normalized growth (locus YHR013C, strain ard1, active compounds read low): 0.979 | normalized growth (locus YHR027C, strain rpn1, active compounds read low): 0.985 | normalized growth (locus YHR030C, strain SLT2, active compounds read low): 0.992 and 1.1 | normalized growth (locus YHR079C, strain IRE1 (second series), active compounds read low): 0.98 | normalized growth (locus YHR079C, strain IRE1, active compounds read low): 1.07 | normalized growth (locus YHR094C, strain hxt1, active compounds read low): 0.997 | normalized growth (locus YHR129C, strain ARP1, active compounds read low): 1.01 | normalized growth (locus YHR142W, strain chs7, active compounds read low): 0.969 | normalized growth (locus YHR200W, strain rpn10, active compounds read low): 1 | normalized growth (locus YIL066C, strain RNR3, active compounds read low): 1 | normalized growth (locus YIL073C, strain SPO22, active compounds read low): 0.99 | normalized growth (locus YIL125W, strain kgd1, active compounds read low): 0.994 | normalized growth (locus YIR030C, strain dcg1, active compounds read low): 0.997 | normalized growth (locus YJL092W, strain hpr5, active compounds read low): 1 | normalized growth (locus YJL095W, strain BCK1 (second series), active compounds read low): 1 | normalized growth (locus YJL095W, strain BCK1, active compounds read low): 1.07 and 1.06 | normalized growth (locus YJL115W, strain asf1, active compounds read low): 0.968 | normalized growth (locus YJL129C, strain trk1, active compounds read low): 0.987 | normalized growth (locus YJL134W, strain LCB3, active compounds read low): 0.997 | normalized growth (locus YJL154C, strain vps35, active compounds read low): 0.999 | normalized growth (locus YJL164C, strain tpk1, active compounds read low): 0.974 | normalized growth (locus YJL166W, strain qcr8, active compounds read low): 1.02 | normalized growth (locus YJL168C, strain set2, active compounds read low): 0.996 | normalized growth (locus YJL187C, strain SWE1 (second series), active compounds read low): 1.01 | normalized growth (locus YJL187C, strain SWE1, active compounds read low): 0.999 | normalized growth (locus YJR043C, strain POL32, active compounds read low): 1 | normalized growth (locus YJR066W, strain TOR1, active compounds read low): 1 | normalized growth (locus YJR075W, strain HOC1, active compounds read low): 1.02 | normalized growth (locus YKL009W, strain mrt4, active compounds read low): 1.11 | normalized growth (locus YKL068W, active compounds read low): 0.982 | normalized growth (locus YKL085W, strain MDH1 (second series), active compounds read low): 0.992 | normalized growth (locus YKL085W, strain MDH1, active compounds read low): 0.992 | normalized growth (locus YKL160W, strain elf1, active compounds read low): 0.976 | normalized growth (locus YKR001C, strain vps1, active compounds read low): 1.01 | normalized growth (locus YKR026C, strain gcn3, active compounds read low): 1 | normalized growth (locus YKR091W, strain srl3, active compounds read low): 0.996 | normalized growth (locus YLL001W, strain dnm1, active compounds read low): 0.942 | normalized growth (locus YLL026W, active compounds read low): 0.997 | normalized growth (locus YLL041C, strain sdh2, active compounds read low): 0.995 | normalized growth (locus YLR027C, strain aat2, active compounds read low): 1.01 | normalized growth (locus YLR039C, strain RIC1, active compounds read low): 0.979 | normalized growth (locus YLR058C, strain SHM2, active compounds read low): 1.03 | normalized growth (locus YLR102C, strain apc9, active compounds read low): 1 | normalized growth (locus YLR113W, strain HOG1, active compounds read low): 1.03 | normalized growth (locus YLR221C, strain rsa3, active compounds read low): 1.06 | normalized growth (locus YLR258W, strain gsy2, active compounds read low): 1.02 | normalized growth (locus YLR262C, strain YPT6 (second series), active compounds read low): 1.03 | normalized growth (locus YLR262C, strain YPT6, active compounds read low): 0.99 | normalized growth (locus YLR268W, strain sec22, active compounds read low): 0.977 | normalized growth (locus YLR320W, strain mms22, active compounds read low): 1.08 | normalized growth (locus YLR330W, strain CHS5, active compounds read low): 0.999 | normalized growth (locus YLR342W, strain FKS1 (second series), active compounds read low): 1 | normalized growth (locus YLR342W, strain FKS1, active compounds read low): 1.01 | normalized growth (locus YLR357W, strain rsc2, active compounds read low): 0.955 | normalized growth (locus YLR370C, strain arc18, active compounds read low): 1.01 | normalized growth (locus YLR371W, strain rom2, active compounds read low): 0.995 | normalized growth (locus YLR384C, strain iki3, active compounds read low): 0.993 | normalized growth (locus YLR418C, strain cdc73, active compounds read low): 1.03 | normalized growth (locus YML016C, strain PPZ1, active compounds read low): 1.01 | normalized growth (locus YML032C, strain rad52, active compounds read low): 1.03 | normalized growth (locus YML120C, strain ndi1, active compounds read low): 0.972 | normalized growth (locus YML124C, strain tub3, active compounds read low): 0.993 | normalized growth (locus YMR058W, strain fet3, active compounds read low): 0.881 (active) | normalized growth (locus YMR078C, strain ctf18, active compounds read low): 0.999 | normalized growth (locus YMR125W, strain sto1, active compounds read low): 0.965 | normalized growth (locus YMR129W, active compounds read low): 1.01 | normalized growth (locus YMR205C, strain PFK2, active compounds read low): 1 | normalized growth (locus YMR223W, strain ubp8, active compounds read low): 1.01 | normalized growth (locus YMR231W, strain pep5, active compounds read low): 1 | normalized growth (locus YMR307W, strain GAS1, active compounds read low): 1.03 | normalized growth (locus YNL067W, strain RPL9B, active compounds read low): 1.01 | normalized growth (locus YNL071W, strain lat1, active compounds read low): 1.02 | normalized growth (locus YNL183C, strain NPR1, active compounds read low): 0.999 | normalized growth (locus YNL209W, strain ssb2, active compounds read low): 0.939 | normalized growth (locus YNL233W, strain BNI4, active compounds read low): 1.02 | normalized growth (locus YNL248C, strain rpa49, active compounds read low): 1.01 | normalized growth (locus YNL250W, strain rad50, active compounds read low): 0.963 | normalized growth (locus YNL271C, strain bni1, active compounds read low): 0.987 | normalized growth (locus YNL298W, strain CLA4, active compounds read low): 0.982 | normalized growth (locus YNL307C, strain MCK1, active compounds read low): 0.987 | normalized growth (locus YNL322C, strain KRE1 (second series), active compounds read low): 0.997 | normalized growth (locus YNL322C, strain KRE1, active compounds read low): 1.01 | normalized growth (locus YNR049C, strain mso1, active compounds read low): 0.998 | normalized growth (locus YNR052C, strain pop2, active compounds read low): 1.01 | normalized growth (locus YOL006C, strain TOP1, active compounds read low): 1.03 | normalized growth (locus YOL012C, strain htz1): 0.939 | normalized growth (locus YOL147C, strain pex11, active compounds read low): 1 | normalized growth (locus YOR001W, strain rrp6, active compounds read low): 1.03 | normalized growth (locus YOR061W, strain CKA2, active compounds read low): 1.01 | normalized growth (locus YOR069W, strain VPS5, active compounds read low): 0.994 | normalized growth (locus YOR070C, strain gyp1, active compounds read low): 0.999 | normalized growth (locus YOR080W, strain dia2, active compounds read low): 1.01 | normalized growth (locus YOR083W, strain WHI5, active compounds read low): 0.97 | normalized growth (locus YOR106W, strain vam3, active compounds read low): 0.877 | normalized growth (locus YOR136W, strain idh2, active compounds read low): 0.99 | normalized growth (locus YOR144C, strain elg1, active compounds read low): 1.01 | normalized growth (locus YOR184W, strain ser1, active compounds read low): 1 | normalized growth (locus YOR231W, strain MKK1, active compounds read low): 1.05 | normalized growth (locus YOR265W, strain rbl2, active compounds read low): 1.01 | normalized growth (locus YOR270C, strain vph1, active compounds read low): 1 | normalized growth (locus YOR290C, strain snf2, active compounds read low): 0.959 | normalized growth (locus YOR316C, strain cot1, active compounds read low): 0.999 | normalized growth (locus YPL051W, strain arl3, active compounds read low): 0.971 | normalized growth (locus YPL078C, strain atp4, active compounds read low): 0.941 | normalized growth (locus YPL106C, strain sse1, active compounds read low): 0.999 | normalized growth (locus YPL240C, strain hsp82, active compounds read low): 1 | normalized growth (locus YPL256C, strain CLN2, active compounds read low): 1.09 | normalized growth (locus YPR119W, strain clb2, active compounds read low): 1 | normalized growth (locus YPR141C, strain kar3, active compounds read low): 0.994 | normalized growth (locus YPR163C, strain tif3, active compounds read low): 0.998 | normalized growth (locus YPR167C, strain met16, active compounds read low): 0.991 | normalized growth (strain wtn01, active compounds read low): 0.975

Reference: PubChem BioAssay AID1159580 (chemical genetic matrix, 2015)
